Screening data: PubChem, National Center for Advancing Translational Sciences (NCATS)
Shown are actives, neighbours in structure and some others; about 2.8% of the full set was active somewhere.
Pol kappa inh-1: DNA polymerase kappa (human) inhibition | Q9UBT6 | Potency, µM (highest dose often 107 µM), actives largely listed as inhibitors | hit rate 0.53% among 400,000 | purified Pol kappa, fluorescent DNA synthesis assay, 10 min
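Kinetic fluorescence readout at 0 and 10 min followed reaction start with substrate at 50 nM final. Beforehand, enzyme (10 nM Pol kappa) stood 15 min with compound at room temperature; buffer-only wells were negative controls.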
WRN helicase inh-1: WRN helicase (human) inhibition; AID 651768; hit rate 0.46% among 360,000; WRN helicase unwinding, fluorescent forked duplex, kinetic; Potency, µM (top dose mostly 114 µM), most hits filed as inhibitors; also: nearly all actives have a fitted effect of over 55% in size
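WRN at 20 nM final preincubated with compound 15 min at room temperature; reaction started with 100 nM fluorophore/quencher forked duplex oligonucleotide and 2 mM ATP final. Unwinding followed kinetically by red fluorescence (ex 525, em 598 nm).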
PI5P4Ka inh: PI5P4K alpha (human) kinase inhibition; P48426; PI5P4Kalpha enzyme, ADP-Glo luminescence, 60 min; hits give low values; max response, %; hit rate 1.2% among 330,000; AID 652105; active = max response of -50% or lower; inconclusive = between -30% and -50%; inactive = -30% or higher; also: value at the top dose of about 77 µM
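PI5P4Kalpha ADP-Glo assay; 5 microM ATP final; 60 min RT reaction; HEPES pH 7.4/EGTA/CHAPS, 5% DMSO; controls lacking substrate or enzyme; luminescent end-point.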
Pol eta inh-1: blocks human DNA polymerase eta activity | Q9Y253 | recombinant Pol eta, fluorescent DNA replication assay | Potency, µM (top dose mostly 114 µM), hits mostly inhibitors | hit rate 1.2% among 390,000 | AID 588591
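Pol eta at 10 nM preincubated with compounds 15 min at room temperature; reaction started with fluorescent substrate (50 nM final) and read kinetically at 0 and 10 min.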
POLI inh: DNA polymerase iota (human) inhibition; Q9UNA4; Pol iota fluorescent replication assay, 10 min; Potency, µM (series often up to 115 µM), hits mostly inhibitors; hit rate 1% among 390,000; AID 588590
Target sequence (Q9UNA4 whole entry, looked up): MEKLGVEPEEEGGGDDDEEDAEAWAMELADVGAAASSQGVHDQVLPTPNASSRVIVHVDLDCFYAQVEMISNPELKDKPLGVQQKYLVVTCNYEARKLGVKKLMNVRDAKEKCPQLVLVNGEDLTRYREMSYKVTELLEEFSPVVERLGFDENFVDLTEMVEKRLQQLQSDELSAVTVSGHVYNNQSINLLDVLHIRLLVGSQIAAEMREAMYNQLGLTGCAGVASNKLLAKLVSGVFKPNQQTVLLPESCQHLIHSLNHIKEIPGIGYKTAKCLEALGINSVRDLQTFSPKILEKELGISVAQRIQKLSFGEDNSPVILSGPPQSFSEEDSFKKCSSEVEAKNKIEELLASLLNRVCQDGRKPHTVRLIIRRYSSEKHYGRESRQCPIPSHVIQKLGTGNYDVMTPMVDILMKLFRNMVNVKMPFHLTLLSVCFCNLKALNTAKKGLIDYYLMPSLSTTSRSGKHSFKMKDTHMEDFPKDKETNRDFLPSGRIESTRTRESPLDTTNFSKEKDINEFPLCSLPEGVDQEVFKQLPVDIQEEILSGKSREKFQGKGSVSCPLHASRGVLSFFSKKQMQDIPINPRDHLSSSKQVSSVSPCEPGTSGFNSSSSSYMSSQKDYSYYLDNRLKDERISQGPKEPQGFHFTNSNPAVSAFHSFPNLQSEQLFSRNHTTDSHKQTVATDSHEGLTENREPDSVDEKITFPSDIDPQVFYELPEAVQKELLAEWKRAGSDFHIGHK
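Pol iota at 10 nM preincubated 15 min with compounds at room temperature; reaction started with fluorescent substrate, 50 nM final. Fluorescence read kinetically at 0 and 10 min; buffer-only wells as negative control.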
Pol beta inh: DNA polymerase beta (human) inhibition. P06746. Pol beta primer extension/strand displacement, fluorescence kinetic. Potency, µM (titrated, usually from 114 µM), usual class: inhibitors. hit rate 1.3% among 340,000. AID 485314
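Preincubation: enzyme (10 nM) with compound, 15 min, RT. Reaction: substrate added to 50 nM final. Reads: 0 and 10 min. Analysis: normalized, Hill fit.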
TbPGK inh: blocks T. brucei phosphoglycerate kinase; Potency, µM (top dose mostly 57.5 µM), most hits filed as inhibitors; TbPGK coupled GAPDH assay, Kinase-Glo luminescence; shares compounds with Pol kappa inh-1; hit rate 79% among 500; AID 686980; also: nearly all actives have a fitted effect of over 65% in size
Pol iota confirm: Inhibitors of human DNA polymerase iota, confirmation. shares compounds with Pol kappa inh-1. Pol iota primer extension, TAMRA/BHQ fluorescence. Potency, µM, most hits filed as inhibitors. hit rate 77% among 1,500. AID 720496
Pol kappa inh-2: Pol kappa (human) inhibition, cherry-pick confirmation. purified Pol-kappa, fluorescent strand-displacement substrate. hit rate 76% among 920. shares compounds with Pol eta inh-1. Potency, µM, actives largely listed as inhibitors
Pol eta inh-2: confirmation of human DNA polymerase eta inhibitors | shares compounds with Pol eta inh-1 | Pol eta primer extension, TAMRA/BHQ fluorescence, 10 min | Potency, µM, usual class: inhibitors | hit rate 64% among 2,600
WRN helicase inh-2: confirmation of human WRN helicase inhibitors | Potency, µM (titrated, usually from 57.1 µM), most hits filed as inhibitors | WRN helicase DNA unwinding, fluorescence kinetic | shares compounds with WRN helicase inh-1 | hit rate 63% among 610; also: nearly all actives have a fitted effect of over 65% in size
TO displacement: binds DNA, flagged in WRN inhibitor counterscreen. shares compounds with WRN helicase inh-1. hit rate 10% among 610. Potency, µM (titrated, usually from 57.1 µM), actives largely listed as inhibitors. thiazole orange DNA binding displacement, fluorescence;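 also: drop in dye fluorescence marks compound binding to DNA; nearly all actives have a fitted effect of over 60% in size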
BLM helicase inh: counter-screen for WRN helicase inhibitors: human BLM helicase inhibition; hit rate 60% among 610; Potency, µM (doses to about 57.1 µM), usual class: inhibitors; shares compounds with WRN helicase inh-1; Recombinant BLM helicase DNA unwinding, red fluorescence; also: nearly all actives have a fitted effect of over 60% in size
Hits are given with their value; . = inactive; ? = inconclusive; / = not tested or not shown; ! = not active in a repeat; [ ] = remark or other dose. Unless noted, calls follow the shape of the dose curve; as a rule, active = well fitted curve in the direction sought with a large enough effect; inconclusive = small, poorly fitted or top-dose-only effect, or another doubt; inactive = no such curve, though single readings can be large; an effect the other way counts as inactive or inconclusive.

SMILES | Pol kappa inh-1 | WRN helicase inh-1 | PI5P4Ka inh | Pol eta inh-1 | POLI inh | Pol beta inh | Pol iota confirm | Pol eta inh-2 | WRN helicase inh-2 | TO displacement | BLM helicase inh | others
O=C(COC(=O)c1ccccc1)Nc1ncc([N+](=O)[O-])s1 | 22.4µM | 2.99µM | -74.0 | 0.794µM | 2.24µM | / | 2.67 | 1.69 | 3.41µM | 24.1µM | 1.08µM | TbPGK inh=3.26µM;Pol kappa inh-2=0.752
Cc1ccc(NC(=O)CN2C(=O)S/C(=C/c3ccc(-c4cc(C(=O)O)ccc4C)o3)C2=O)cc1C | 79µM | 22µM | / | 20µM | 22µM | 7.1µM | / | / | 7.6µM | . | 5.4µM | TbPGK inh=7.3µM
O=C1c2cccc(NCCCNCCO)c2C(=O)c2cccc(NCCCNCCO)c21 | 31.6µM | 10µM | . | 4.47µM | 44.7µM | / | 18.9 | 37.9 | 1.08µM | 0.857µM | 1.71µM | Pol kappa inh-2=16.8
O=C(c1ccc(=O)oc1)N1CCOCC1 | 50µM | ? | . | 1.8µM | ? | 5µM | / | / | 5.4µM | . | 3µM | TbPGK inh=4.1µM
COc1cc(C(=O)N2CCCC(C)(C(=O)NS(=O)(=O)C3CC3)C2)cc(OC)c1OC (stereo unspecified) | / | . | . | / | / | / | / | / | / | / | /
Cc1cccc(N2NC(=O)/C(=C/c3ccc(-c4ccc(Cl)c(C(=O)O)c4)o3)C2=O)c1 | 35µM | 40µM | ? | 6.3µM | 3.5µM | 25µM | 34 | 17 | 9.6µM | ? | 9.6µM
Cc1c(CNC(=O)C2CCC(=O)N(CCc3ccccc3)C2)cnn1C (stereo unspecified) | . | . | . | . | . | . | / | / | / | / | /
COc1ccc2nc3cc(Cl)ccc3c(Nc3ccc(O)c(CN4CCN(C)CC4)c3)c2c1 | 79µM | 18µM | ? | ? | ? | / | ? | / | 6.1µM | 11µM | 22µM
CCCCCCn1c(=O)n2n(c1=O)[C@@H]1CN(S(=O)(=O)c3ccc(C)cc3)C[C@]1(O)[C@@H](OC(=O)Nc1cccs1)C2 | / | . | . | . | / | / | / | / | / | / | /
COc1cccc2c1C(=O)c1c(O)c3c(c(O)c1C2=O)CC(O)(C(C)=O)CC3OC1CC(N(C)C)C(O)C(C)O1 (stereo unspecified) | ? | 18µM | . | 11µM | 22µM | / | 11 | 19 | 24µM | . | 24µM | Pol kappa inh-2=24
Cc1nc(S/C(=C\c2ccc(-c3ccc(C(=O)O)c(Cl)c3)o2)C(=O)O)n[nH]1 | 8.9µM | 40µM | -71 | 5µM | 3.2µM | 10µM | 17 | 5.4 | 1.2µM | ? | 19µM | TbPGK inh=15µM
Cc1cc(C)c(NC(=O)COC(=O)/C=C/c2cccs2)c(C)c1 | . | . | . | . | . | . | / | / | / | / | /
COc1cccc2c1C(=O)c1c(O)c3c(c(O)c1C2=O)C[C@@](O)(C(=O)CO)C[C@@H]3OC1CC(N)C(O)C(C)O1 (stereo partly specified) | 11µM! | 3µM | . | 5µM | 35µM | / | 17 | 60 | 17µM | . | 27µM | Pol kappa inh-2=9.5
O=C(CN1C(=O)S/C(=C/c2cccs2)C1=O)N1CCCC1 | . | . | . | . | . | / | / | / | / | / | /
CC(=O)N/C(=C\c1ccc(F)cc1)C(=O)OCc1ccccc1 | . | . | . | . | . | . | / | / | / | / | /
CCc1cc(=O)oc2cc(C)c(CN3CCCC3)c(O)c12 | 8.9µM | 32µM | / | 22µM | 3.2µM | 7.9µM | ? | 30 | 15µM | 24µM | 3.8µM | Pol kappa inh-2=24
CCOC(=O)c1cnn(-c2nc(OCC)cc(OCC)n2)c1C | . | . | . | . | . | . | / | / | / | / | /
O=c1cc2oc3cc(O)c(O)cc3c(-c3ccccc3[N+](=O)[O-])c-2cc1O | 0.794µM | 0.752µM | -61.0 | 0.794µM | ? | 0.316µM | 0.752 | 2.13 | 0.383µM | ? | 0.215µM | TbPGK inh=0.291µM
COc1ccc(NS(=O)(=O)c2ccc3c(c2)[C@H]2C=CC[C@H]2[C@@H](c2ccc(C(=O)O)cc2)N3)cc1 | 10µM | 40µM | -65 | 2.8µM | ? | 20µM | 24 | 9.5 | 22µM | . | 27µM | TbPGK inh=18µM;Pol kappa inh-2=2.4
N[C@@H](CSS(=O)(=O)O)C(=O)O | .[19.4 µM] | / | / | / | / | / | / | / | / | / | /
CCOC(=O)c1cccc(NC(=O)N2CCC(CN3CCCCCC3)CC2)c1 | . | / | / | . | . | . | / | / | / | / | /
COc1cc(NC(=O)c2noc3c2CCC3)c(OC)cc1Cl | 32µM | ? | / | 18µM | ? | 10µM | 38 | 38 | ? | . | 22µM
O=C1C(Cl)=C(NC(=O)c2ccccc2)C(=O)C(Cl)=C1NC(=O)c1ccccc1 | . | 20µM | -84 | . | 1.6µM | . | 24 | 85 | . | 22µM | .
C/C(C/C(C)=C1/SC(=S)NC1=O)=C1\SC(=S)NC1=O | 20µM | 28µM | -105 | 3.5µM | 3.5µM | 16µM | 30 | 6 | 3.8µM | . | ?
CCS(=O)(=O)Nc1ccc(C2=NN(S(C)(=O)=O)C(c3cccs3)C2)cc1 (stereo unspecified) | . | . | . | . | . | . | / | / | / | / | /
SMILES | Pol kappa inh-1 | WRN helicase inh-1 | PI5P4Ka inh | Pol eta inh-1 | POLI inh | Pol beta inh | Pol iota confirm | Pol eta inh-2 | WRN helicase inh-2 | TO displacement | BLM helicase inh | others
O=C(O)c1cc(N2N=C(C(F)(F)F)/C(=C/C=C/c3ccco3)C2=O)ccc1Cl | 1.12µM | 0.844µM | -93.2 | . | 1.12µM | 0.631µM | 0.752 | 0.675 | 1.36µM | . | 0.607µM | TbPGK inh=0.58µM;Pol kappa inh-2=0.119
CC1CCC(NC(=O)c2ccc3c(c2)N(Cc2ccccc2F)C(=O)c2ccccc2S3=O)CC1 (stereo unspecified) | . | / | / | . | . | . | / | / | / | / | /
O=C(O)c1ccc(N/N=C/C=C/c2ccc([N+](=O)[O-])o2)cc1 | 79µM | ? | ? | 22µM | 8.9µM | 3.2µM | 38 | 27 | 19µM | ? | 17µM | TbPGK inh=16µM
O=C(O)c1ccc(-n2cccc2/C=C2/NC(=O)N(c3ccccc3)C2=O)cc1 | 22µM | 35µM | ? | 2.8µM | 3.2µM | ? | 3.4 | 5.4 | 15µM | . | 7.6µM | TbPGK inh=5.8µM
Nc1nc(Sc2ccc([N+](=O)[O-])c3nonc23)c2[nH]cnc2n1 | 18µM | 11µM | -84 | ? | 3.2µM | / | 21 | 30 | 22µM | 43µM | 15µM | TbPGK inh=18µM;Pol kappa inh-2=15
Cc1ccc(S(=O)(=O)c2nc(-c3ccco3)oc2SCC(C)C)cc1 | . | / | / | . | . | . | / | / | / | / | /
